From PubChem BioAssay (Tox21)
Inconclusive results are not listed. Activity calls are given as the source filed them. Unless noted, the call rests on the fitted dose curve; in most records, active means well fitted curve in the direction sought with a large enough effect in the repeat runs; inconclusive means weak or mixed curves; inactive means no such curve, though single readings can be large; an effect the other way counts as inactive or inconclusive.

Key:
[1] = qHTS assay to identify small molecule agonists of the estrogen receptor alpha (ER-alpha) signaling pathway in the presence of an antagonist - cell viability counter screen (AID 1259386);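 further: series mostly up to about 92 µM; cells exposed to compounds for 22 h at 37 °C before the viability read; nearly all actives have a fitted effect of over 30% in size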
Outline: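 The test measures whether compounds kill ER-alpha reporter cells (VM7Luc4E2) under antagonist co-treatment (ICI-182,780, 10.0nM). Fluorescence from CellTiter-Fluor is read after a 22hr exposure.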

[2] = molecular target: Progesterone receptor (Homo sapiens) (UniProt P06401); assay: qHTS assay to identify small molecule agonists of the progesterone receptor (PR) signaling pathway (AID 1346784; calls by dose curve; further: nearly all actives have a fitted effect of over 30% in size)
Outline: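 The screen uses PR-UAS-bla HEK 293T cells in charcoal-stripped serum (2%). Compounds are applied for 16 hr at 37C after a 6 hr pre-incubation, and reporter activity is detected with a FRET beta-lactamase substrate after 2 hr at room temperature.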

[3] = molecular target: Progesterone receptor (Homo sapiens) (UniProt P06401); assay: qHTS assay to identify small molecule antagonists of the progesterone receptor (PR) signaling pathway (AID 1346795; active means well fitted inhibition curve with a large enough effect in the signal ratio in the repeat runs, not every such curve was filed as active; the % refers to the signal ratio; further: potency means the concentration at half of the fitted maximal effect)
Outline: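 After 6 hr plating at 37C in 2% stripped-serum medium, PR-UAS-bla HEK293T cells got compounds, then 1 nM R5020. Sixteen hours later, LiveBLAzer substrate was applied for 2 hr at room temperature and fluorescence was recorded.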

[4] = qHTS assay to identify small molecule antagonists of the progesterone receptor (PR) signaling pathway - cell viability counter screen (AID 1346798); further: series mostly up to about 92 µM; nearly all actives have a fitted effect of over 50% in size
Outline: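 Viability was determined by ATP-based luminescence (CellTiter-Glo) in PR-UAS-bla HEK293T cells cultured in 2% charcoal-stripped serum and incubated 16 hr with compounds under R5020 stimulation.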

[5] = qHTS assay to identify small molecule agonists of the progesterone receptor (PR) signaling pathway - cell viability counter screen (AID 1346799; calls by dose curve; further: nearly all actives have a fitted effect of over 45% in size)
Outline: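 Viability was scored by ATP luminescence (CellTiter-Glo, 30 min, room temperature) in the same wells used for the reporter readout, after 16 hr compound exposure of PR-UAS-bla HEK293T cells.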

[6] = qHTS assay to identify small molecule agonists of the TGF-beta/Smad signaling pathway - cell viability counter screen (AID 1346829); further: top concentration of the series differs between compounds; nearly all actives have a fitted effect of over 45% in size
Outline: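 HEK 293T SBE-bla line, 5 hr compound exposure at 37 C, multiplexed CellTiter-Glo viability read by luminescence.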

[7] = qHTS assay to identify small molecule agonists of the TGF-beta/Smad signaling pathway (AID 1346859; active means well fitted activation curve with a large enough effect in the signal ratio in the repeat runs, not every such curve was filed as active; the % refers to the signal ratio; further: series mostly up to about 77 µM)
Outline: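 Dual-wavelength fluorescence (460/530 nm emission) quantified beta-lactamase expression under the Smad binding element in HEK 293T cells following 5 hr compound treatment at 37 C.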

[8] = molecular target: Thyrotropin-releasing hormone receptor (Homo sapiens) (UniProt P34981); assay: qHTS assay to identify small molecule antagonists of the thyrotropin-releasing hormone receptor (TRHR) signaling pathway (AID 1346877; active means well fitted inhibition curve with a large enough effect in the repeat runs, not every such curve was filed as active; further: series mostly up to about 51 µM)
Outline: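 Overnight-plated (18 h, 37 °C) HEK293 cells expressing TRHR were dye-loaded 2 h, treated with compound, then stimulated with TRH at 1 nM final. Fluorescence intensity was captured every second for 3 min.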

[9] = molecular target: Thyrotropin-releasing hormone receptor (Homo sapiens) (UniProt P34981); assay: qHTS assay to identify small molecule agonists of the thyrotropin-releasing hormone receptor (TRHR) signaling pathway (AID 1346891; calls by dose curve;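 further: HEK293 cells expressing TRHR with calcium dye readout; series mostly up to about 58 µM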)
Outline: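 Kinetic fluorescence (3 min, 1 s intervals) reported intracellular calcium after compound transfer onto TRHR-Hek293 cells pre-loaded with dye for 2 h at 37 °C.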

[10] = Human pregnane X receptor (PXR) small molecule agonists, qHTS cell viability counter screen (AID 1346977); further: nearly all actives have a fitted effect of over 50% in size
Outline: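 HepG2 cells stably carrying the PXR-Luc reporter are cultured with 5% charcoal-stripped FBS and treated with compounds for 24hr. CellTiter-Fluor is added at 23hr and fluorescence is read after 1hr.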

[11] = Caspase-3/7 induction in HepG2 cells by small molecules, qHTS assay (AID 1346978); further: nearly all actives have a fitted effect of over 15% in size
Outline: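 Caspase-3/7 induction was measured by Caspase-Glo 3/7 luminescence (30 min, room temperature) after a 17 hr compound exposure of wild-type HepG2 cells seeded at 2,000 per well and pre-incubated 5 hr.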

[12] = Caspase-3/7 induction in CHO-K1 cells by small molecules, qHTS cell viability counter screen (AID 1346979); further: nearly all actives have a fitted effect of over 35% in size
Outline: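 Seeding: 1,500 CHO-K1 cells/well. Rest: 5hr, 37C. Treatment: compounds in DMSO, 16hr. Read: CellTiter-Fluor, 1hr, fluorescence.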

[13] = Caspase-3/7 induction in CHO-K1 cells by small molecules, qHTS assay (AID 1346980); further: nearly all actives have a fitted effect of over 15% in size
Outline: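 Luminescent Caspase-Glo 3/7 read (30min, room temperature) quantified apoptosis induction. Cells were wild-type CHO-K1, treated with compound for 17hr at 37 C and 5% CO2.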

[14] = Caspase-3/7 induction in HepG2 cells by small molecules, qHTS cell viability counter screen (AID 1346981); further: series mostly up to about 92 µM; nearly all actives have a fitted effect of over 30% in size
Outline: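 Treatment of HepG2 cells with DMSO-delivered compounds ran 16 hr at 37 C following a 5-hr pre-incubation of 2,000 cells/well. CellTiter-Fluor fluorescence, read after 1 hr, served as the viability measure in a qHTS format.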

[15] = molecular target: Nuclear receptor subfamily 1 group I member 2 (Homo sapiens) (UniProt O75469); assay: Human pregnane X receptor (PXR) small molecule agonists, qHTS assay (AID 1346982); further: nearly all actives have a fitted effect of over 35% in size; further: potency means the concentration at half of the fitted maximal effect
Outline: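 Stable HepG2 line reporting PXR-mediated CYP3A4 expression via luciferase. Treatment: 24 hr with compounds in DMSO at 37 C. Detection: ONE-Glo luminescence.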

[16] = qHTS assay to identify small molecule antagonists of the TGF-beta/Smad signaling pathway - cell viability counter screen (AID 1346824); further: nearly all actives have a fitted effect of over 50% in size
Outline: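 Cytotoxicity counter-screen run in the same wells as the beta-lactamase Smad reporter read: CellTiter-Glo luminescence after 30 min at room temperature. HEK 293T SBE-bla cells had 5 hr compound exposure at 37 C with TGF-beta1 (0.25 ng/mL stock).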

[17] = molecular target: Nuclear receptor subfamily 1 group I member 2 (Rattus norvegicus) (UniProt Q9R1A7); assay: Rat pregnane X receptor (rPXR) activation by small molecules, qHTS assay (AID 1346983); details: rPXR luciferase reporter cells, One-Glo luminescence, 24 h; max activation: active compounds read high; further: nearly all actives have a fitted effect of over 20% in size
Outline: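 Luminescent readout (One-Glo luciferase, 30 min room temperature) followed 24 hr compound treatment at 37 C of rPXR cells plated 2,000 per well and preincubated 5hr; qHTS format with compounds delivered in DMSO.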

[18] = molecular target: Nuclear receptor subfamily 1 group I member 2 (Homo sapiens) (UniProt O75469); assay: CYP3A4 induction through human pregnane X receptor (PXR) by small molecules, qHTS assay (AID 1346984); further: nearly all actives have a fitted effect of over 40% in size
Outline: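 After 24 h at 37C with compound, DPX-2 cells (HepG2, co-transfected PXR response element and CYP3A4 promoter-luciferase) got 3uM final P450-Glo Luciferin-IPA for 3 h; One-Glo luminescence followed.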

[19] = molecular target: Nuclear receptor subfamily 1 group I member 2 (Homo sapiens) (UniProt O75469); assay: Human pregnane X receptor (PXR) activation by small molecules, qHTS assay (AID 1346985); further: nearly all actives have a fitted effect of over 40% in size
Outline: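 DPX-2 cells (HepG2 co-transfected with a PXR response element and a CYP3A4-promoter luciferase construct) were seeded at 2,000 per well, rested 5 hr at 37C, then exposed to DMSO-dissolved compounds for 24 hr. Activation was read as luciferase luminescence.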
On the % scale 0 is the no-effect control and ±100 the full control effect.

Chain of Nuclear receptor subfamily 1 group I member 2 (Homo sapiens) (O75469 whole entry, looked up): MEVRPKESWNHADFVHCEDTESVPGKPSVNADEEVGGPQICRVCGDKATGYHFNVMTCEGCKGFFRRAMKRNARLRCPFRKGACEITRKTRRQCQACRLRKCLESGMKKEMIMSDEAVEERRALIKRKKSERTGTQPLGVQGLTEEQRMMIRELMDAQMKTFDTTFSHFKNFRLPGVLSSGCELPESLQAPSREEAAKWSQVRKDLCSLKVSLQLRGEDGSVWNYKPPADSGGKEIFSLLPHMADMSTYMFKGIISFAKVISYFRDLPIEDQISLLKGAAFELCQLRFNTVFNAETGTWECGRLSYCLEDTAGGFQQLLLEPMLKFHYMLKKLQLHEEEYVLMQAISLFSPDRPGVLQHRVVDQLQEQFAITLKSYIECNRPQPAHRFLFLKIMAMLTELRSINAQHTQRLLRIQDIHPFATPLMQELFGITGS
Chain of Thyrotropin-releasing hormone receptor (Homo sapiens) (P34981 whole entry, looked up): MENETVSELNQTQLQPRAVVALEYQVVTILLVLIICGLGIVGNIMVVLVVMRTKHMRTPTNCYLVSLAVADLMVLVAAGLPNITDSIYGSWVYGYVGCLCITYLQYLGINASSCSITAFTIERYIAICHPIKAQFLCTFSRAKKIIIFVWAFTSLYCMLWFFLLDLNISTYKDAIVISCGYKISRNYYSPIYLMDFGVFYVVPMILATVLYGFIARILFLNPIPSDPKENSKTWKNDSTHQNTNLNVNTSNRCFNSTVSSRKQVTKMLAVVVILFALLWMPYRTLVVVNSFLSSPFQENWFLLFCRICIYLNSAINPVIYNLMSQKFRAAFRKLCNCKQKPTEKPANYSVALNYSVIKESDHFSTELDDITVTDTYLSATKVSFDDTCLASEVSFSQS
Chain of Progesterone receptor (Homo sapiens) (P06401 whole entry, looked up): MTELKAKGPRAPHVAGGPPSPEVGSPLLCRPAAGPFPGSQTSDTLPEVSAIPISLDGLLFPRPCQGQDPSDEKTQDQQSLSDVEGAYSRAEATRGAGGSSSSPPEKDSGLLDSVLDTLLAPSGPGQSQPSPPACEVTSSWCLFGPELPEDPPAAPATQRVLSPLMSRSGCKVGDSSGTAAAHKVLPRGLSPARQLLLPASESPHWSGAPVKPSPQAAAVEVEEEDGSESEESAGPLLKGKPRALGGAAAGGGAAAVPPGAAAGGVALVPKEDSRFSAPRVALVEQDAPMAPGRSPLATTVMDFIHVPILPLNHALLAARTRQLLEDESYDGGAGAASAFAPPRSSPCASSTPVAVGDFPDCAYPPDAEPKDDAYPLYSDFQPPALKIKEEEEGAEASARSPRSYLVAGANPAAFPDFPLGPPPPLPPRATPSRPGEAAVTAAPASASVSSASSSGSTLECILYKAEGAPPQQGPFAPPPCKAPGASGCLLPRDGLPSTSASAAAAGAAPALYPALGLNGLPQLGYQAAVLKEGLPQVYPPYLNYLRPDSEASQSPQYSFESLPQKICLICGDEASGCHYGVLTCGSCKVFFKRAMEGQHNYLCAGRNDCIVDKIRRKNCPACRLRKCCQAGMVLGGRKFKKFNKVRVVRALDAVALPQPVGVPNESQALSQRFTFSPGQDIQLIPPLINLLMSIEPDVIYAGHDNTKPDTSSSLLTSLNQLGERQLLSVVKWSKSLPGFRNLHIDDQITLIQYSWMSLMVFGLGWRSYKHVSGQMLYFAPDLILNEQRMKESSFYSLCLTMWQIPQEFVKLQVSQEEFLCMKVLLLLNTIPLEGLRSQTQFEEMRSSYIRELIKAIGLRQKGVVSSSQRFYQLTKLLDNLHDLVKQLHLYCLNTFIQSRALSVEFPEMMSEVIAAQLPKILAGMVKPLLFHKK
Chain of Nuclear receptor subfamily 1 group I member 2 (Rattus norvegicus) (Q9R1A7 whole entry, looked up): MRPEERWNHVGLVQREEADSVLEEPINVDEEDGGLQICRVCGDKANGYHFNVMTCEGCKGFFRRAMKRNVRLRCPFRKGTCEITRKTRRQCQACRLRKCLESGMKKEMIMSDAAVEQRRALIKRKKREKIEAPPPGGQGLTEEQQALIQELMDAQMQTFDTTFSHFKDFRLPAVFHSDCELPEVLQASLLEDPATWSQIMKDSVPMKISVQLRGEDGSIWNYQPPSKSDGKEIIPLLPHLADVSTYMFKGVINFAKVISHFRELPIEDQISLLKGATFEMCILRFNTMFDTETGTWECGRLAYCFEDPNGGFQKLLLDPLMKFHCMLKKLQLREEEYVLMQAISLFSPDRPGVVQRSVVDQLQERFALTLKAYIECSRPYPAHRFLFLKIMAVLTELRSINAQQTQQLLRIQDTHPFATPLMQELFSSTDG

Cc1cccc(C)c1NC(=O)c1cc(S(N)(=O)=O)c(Cl)cc1O
inactive: Potency [1] | Potency [2] | Potency [3] | Potency [4] | Potency [5] | Potency [6] | Potency [7] | outcome [8] | outcome [9] | Potency [10] | Potency [11] | Potency [12] | outcome [13] | Potency [14] | Potency [15]

CCc1ccc(C)cc1
inactive: Potency [1] | Potency [2] | Potency [3] | Potency [4] | Potency [5] | Potency [6] | Potency [7] | outcome [8] | outcome [9] | Potency [10] | Potency [11] | Potency [12] | outcome [13] | Potency [14] | Potency [15]

C/C(C=O)=C\c1ccccc1
inactive: Potency [1] | Potency [2] | Potency [3] | Potency [5] | outcome [16] | Potency [6] | Potency [7] | outcome [8] | Potency [10] | Potency [11] | Potency [12] | outcome [13] | Potency [14]
active: Potency [15] 30 µM

O=c1[nH]c2cc(C(F)(F)F)c(N3CCOCC3)cc2n(CP(=O)(O)O)c1=O
inactive: Potency [1] | Potency [2] | Potency [3] | Potency [4] | Potency [5] | outcome [16] | Potency [6] | Potency [7] | outcome [8] | outcome [9] | Potency [10] | Potency [11] | outcome [13] | Potency [14] | Potency [15] | max activation [17] -2.81% | Potency [18] | Potency [19]

COc1cc(C(C)=O)ccc1OCCCN1CCC(c2noc3cc(F)ccc23)CC1
inactive: Potency [1] | Potency [2] | Potency [3] | Potency [4] | Potency [5] | outcome [16] | Potency [6] | Potency [7] | outcome [8] | Potency [10] | Potency [11] | outcome [13]

O=C(Oc1ccccc1)c1ccc2ccccc2c1O
inactive: Potency [1] | Potency [2] | Potency [4] | Potency [7] | outcome [8] | Potency [10] | Potency [11] | Potency [12] | outcome [13] | Potency [14]
active: Potency [3] 30.6 µM | Potency [15] 61.1 µM

COc1ccc(CCN(C)CCCN2CCc3cc(OC)c(OC)cc3CC2=O)cc1OC
inactive: Potency [1] | Potency [2] | Potency [3] | Potency [4] | Potency [5] | Potency [6] | Potency [7] | outcome [8] | outcome [9] | Potency [10] | Potency [11] | Potency [12] | outcome [13] | Potency [14] | Potency [15] | max activation [17] 3.44% | Potency [18] | Potency [19]

CCCOC(=O)c1c(Cl)c(Cl)c(Cl)c(Cl)c1C(=O)OCCC
active: Potency [3] 17.2 µM | Potency [15] 17.2 µM
inactive: Potency [1] | Potency [2] | Potency [4] | Potency [5] | Potency [7] | outcome [8] | outcome [9] | Potency [10] | Potency [11]
